The structures appear in SMILES notation. In all, about 350,000 compounds went through this assay and about 2,100 (0.6%) were called active. The full list was thinned out, with actives kept by preference. Unmarked numbers belong to inactive results.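 Rule for the calls: active = inhibition of the ligand-induced calcium signal above about 50% at the single tested concentration (limit read from the data); inactive = the rest.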

The term inhibition denotes the change of the read-out against control, counted positive when it falls.

This test in a line: blockers of CRF-evoked CRF-R2/CRF-BP calcium response – cell-based, HEK293, calcium dye fluorescence, uHTS, primary screen (AID 588475). To be noted: CRF-induced calcium fluorescence, at 11.8 µM, active compounds read high.
On to `CCCCn1c(=O)c(C(=O)Nc2ccccc2Cl)c(O)c2ccccc21`, for which the inhibition is -17.9%.

On to `O=C(COc1ccc2ccccc2c1)N1CCN(Cc2ccncc2)CC1`, for which the inhibition was -1.35%.

As to `CCCCCn1c(=O)c(C(=O)Nc2c(C)n(C)n(-c3ccccc3)c2=O)c(O)c2ccccc21`, the inhibition was 56.7% (active).

For the molecule `CCCCCn1c(=O)c(C(=O)NCc2ccccc2)c(O)c2ccccc21`, the inhibition was 3.02%.

With `O=c1c2ccccc2nc(-c2ccc(Cl)cc2Cl)n1-c1ccncc1`, the inhibition is 13.6%.
